Potency data for 24 molecules are collected here from PubChem BioAssay (NCATS).

Results filed as inconclusive are left out. The source made the active and inactive calls. Unless noted, calls follow the shape of the dose curve; as a rule, active = well fitted cell-killing curve with a large enough effect; inconclusive = small, poorly fitted or top-dose-only effect; inactive = flat fitted curve, though single readings scatter.

Experiment [1] in a line: qHTS for Inhibitors of the Functional Ribonucleoprotein Complex (vRNP) of Lassa (LASV) Arenavirus: LASV Primary Screen - GLuc reporter signal (AID 1347082; calls by dose curve; tested in HEK293 reporter line; also: nearly all actives have a fitted effect of over 60% in size). To be noted: LASV minigenome vRNP, Gaussia luciferase reporter; series mostly up to 57.5 µM.
Experiment [2] is described as follows: qHTS for Inhibitors of the Functional Ribonucleoprotein Complex (vRNP) of Lassa (LASV) Arenavirus: Viability assay - alamar blue signal for LASV Primary Screen (AID 1347083; calls by dose curve; tested in HEK293 reporter line; also: nearly all actives have a fitted effect of over 80% in size). To be noted: cell viability, alamar blue fluorescence (LASV minigenome counter-screen); series mostly up to 57.5 µM. In general terms: Quantitative high-throughput screening tests each substance at several concentrations.

Experiment [3] concerns the target Nucleoprotein (Lymphocytic choriomeningitis virus (strain Armstrong)) (UniProt P09992). The experiment in a line: qHTS for Inhibitors of the Functional Ribonucleoprotein Complex (vRNP) of Lymphocytic Choriomeningitis Arenaviruses (LCMV): LCMV Primary Screen - GLuc reporter signal (AID 1347086; calls by dose curve; also: nearly all actives have a fitted effect of over 70% in size). To be noted: LCMV minigenome vRNP cell assay, Gaussia luciferase reporter; series mostly up to 57.5 µM.

Experiment [4] in a line: qHTS for Inhibitors of the Functional Ribonucleoprotein Complex (vRNP) of Lymphocytic Choriomeningitis Arenaviruses (LCMV): Viability assay - alamar blue signal for LCMV Primary Screen (AID 1347085; calls by dose curve; tested in HEK293 reporter line; also: nearly all actives have a fitted effect of over 80% in size). As to conditions: alamar blue viability counter-screen, LCMV vRNP screen cells; series mostly up to 57.5 µM.
Experiment [5] can be described thus: qHTS of pediatric cancer cell lines to identify multiple opportunities for drug repurposing: Primary screen for DAOY cells (AID 1347090). Also: nearly all actives have a fitted effect of over 55% in size. To be noted: DAOY medulloblastoma viability, CellTiter-Glo luminescence, 48 h; series mostly up to 46 µM. Summed up: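 Viability measured as metabolically active cells via CellTiter-Glo luminescence following 48 hours of compound exposure, 11-point dilutions in confirmatory testing. 500-1,000 cells/well plated 5 hours before dosing; controls were DMSO and 2.3 µM bortezomib.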

Experiment [6] in a line: qHTS of pediatric cancer cell lines to identify multiple opportunities for drug repurposing: Primary screen for TC32 cells (AID 1347089). Also: nearly all actives have a fitted effect of over 60% in size. As to conditions: TC32 Ewing sarcoma viability, CellTiter-Glo luminescence, 48 h; series mostly up to 45.8 µM. The method in brief: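 Measured quantity: luminescence from CellTiter-Glo, reflecting metabolically active TC32 cells following 48 h of compound. Curves came straight from multi-point titrations, with 8 or 11 points in primary and 11 in confirmatory screening.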
Potency is read from the fitted curve at half-maximal effect.

Sequence of Nucleoprotein (Lymphocytic choriomeningitis virus (strain Armstrong)) (P09992 whole entry, looked up): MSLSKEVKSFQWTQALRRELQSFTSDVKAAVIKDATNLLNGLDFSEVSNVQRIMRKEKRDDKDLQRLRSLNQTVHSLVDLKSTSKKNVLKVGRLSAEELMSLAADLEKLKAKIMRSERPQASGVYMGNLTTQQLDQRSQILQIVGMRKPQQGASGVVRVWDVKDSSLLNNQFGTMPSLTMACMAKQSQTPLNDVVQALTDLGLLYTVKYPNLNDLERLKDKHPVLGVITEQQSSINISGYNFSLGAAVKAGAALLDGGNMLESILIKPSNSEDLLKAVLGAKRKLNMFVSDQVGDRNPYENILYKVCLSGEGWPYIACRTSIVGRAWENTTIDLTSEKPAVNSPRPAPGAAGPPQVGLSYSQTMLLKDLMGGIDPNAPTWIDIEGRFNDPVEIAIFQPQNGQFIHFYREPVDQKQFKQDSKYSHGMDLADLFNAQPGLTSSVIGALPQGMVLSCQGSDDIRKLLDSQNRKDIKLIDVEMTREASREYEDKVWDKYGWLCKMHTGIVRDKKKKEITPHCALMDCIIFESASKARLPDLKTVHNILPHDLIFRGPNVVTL

`Nc1nc(-c2nn(Cc3ccccc3F)c3ncccc23)nc(N)c1N1CCOCC1`: the Potency result in experiment [1], in experiment [2] and in experiment [3] was “inactive” each time.

Consider `CC[C@H]1C=CC=CC[C@@H](C)[C@H](O)[C@@](C)(O)C(=O)[C@@H](C)[C@H](O)[C@@H](C)C(=O)[C@@H](C)[C@H](O)[C@@H](C)C=CC(=O)O[C@@H]2[C@@H](C)[C@H](CC1)O[C@]1(CC[C@H](C)[C@H](C[C@@H](C)O)O1)[C@H]2C`, for which the Potency is 137 nM (active) in experiment [1]; 0.0863 µM (active) in experiment [2]; 0.0968 µM (active) in experiment [4]; 76.9 nM (active) in experiment [3]; 3.7 nM (active) in experiment [5].

`O=c1cccc2n1CC1CNC[C@H]2C1`: the Potency entry in experiment [1], in experiment [3] and in experiment [6] was “inactive” each time. Further, the results for the Potency in experiment [2] and in experiment [5] were 27.3 µM (active) and 18700 nM (active), respectively.

Turning to `COc1cc2c(cc1OC)[C@@H]1C(=O)c3ccc4c(c3O[C@@H]1CO2)C=CC(C)(C)O4`, the Potency is 153 nM (active) in experiment [1], 1.93 µM (active) in experiment [2] and 243 nM (active) in experiment [3].

Consider `N#CCNC(=O)c1ccc(-c2ccnc(Nc3ccc(N4CCOCC4)cc3)n2)cc1`, for which the Potency result in experiment [1] and in experiment [3] was “inactive” each time. The Potency in experiment [2] was 21.7 µM (active).

Turning to `CC(=O)Nc1sc2c(c1-c1nc3ccccc3s1)CNC2`, the Potency entry in experiment [1] was “inactive”. The Potency is 0.0054 µM (active) in experiment [2] and 2.7 nM (active) in experiment [3].

`CN(C)[C@@H]1C(=O)C(C(N)=O)=C(O)[C@@]2(O)C(=O)C3=C(O)c4c(O)cccc4[C@@](C)(O)[C@H]3[C@H](O)[C@@H]12`: the Potency result in experiment [1], in experiment [2], in experiment [4], in experiment [3], in experiment [6] and in experiment [5] was “inactive” in each case.

Regarding `Nc1cc(C(F)(F)F)c(-c2cc(N3CCOCC3)nc(N3CCOCC3)n2)cn1`, the results for the Potency in experiment [1], in experiment [2] and in experiment [3] were 1930 nM (active), 1.22 µM (active) and 685 nM (active), respectively.

For `Cc1cc(O)ccc1Cl`, the Potency entry in experiment [1], in experiment [2], in experiment [4], in experiment [3], in experiment [6] and in experiment [5] was “inactive” throughout.

Turning to `CC(N[C@H]1C[C@H]1c1ccccc1)c1ccc2c(c1)OCCO2` (some centres undefined), the Potency entry in experiment [1], in experiment [4], in experiment [3], in experiment [6] and in experiment [5] was “inactive” each time.

Turning to `CN1C(=O)c2ccccc2C1=O`, the Potency entry in experiment [1], in experiment [4] and in experiment [3] was “inactive” in each case.

`COc1ccc2c(c1)[C@]13CCCCC1C(C2)N(C)CC3` (some centres undefined): the Potency result in experiment [1], in experiment [4], in experiment [3], in experiment [6] and in experiment [5] was “inactive” throughout.

For `C[C@@]12OC(=O)[C@]1([C@@H](O)[C@@H]1C=CCCC1)NC(=O)[C@H]2CCCl`, the Potency is 34300 nM (active) in experiment [1], 24.3 µM (active) in experiment [4], 7.39 µM (active) in experiment [6] and 118 nM (active) in experiment [5].

With `CC=C(C)C(=O)N[C@@H](c1ccccc1)[C@@H](O)C(=O)O[C@H]1C[C@@]2(O)[C@@H](OC(=O)c3ccccc3)[C@@H]3[C@]4(OC(C)=O)CO[C@@H]4C[C@H](O)[C@@]3(C)C(=O)[C@H](OC(C)=O)C(=C1C)C2(C)C`, the Potency result in experiment [1] is “inactive”. The figures for the Potency in experiment [2], in experiment [6] and in experiment [5] were 0.0034 µM (active), 0.0013 µM (active) and 3.7 nM (active), respectively.

With `COCCNCCCn1c(C(=O)CF)c(-c2ccc(C)cc2)c2c(N)ncnc21`, the Potency entry in experiment [1], in experiment [4] and in experiment [3] was “inactive” in each case.

Turning to `CC(C)[C@H]1C(=O)N[C@H](CO)Cc2c[nH]c3cccc(c23)N1C`, the Potency entry in experiment [1], in experiment [3] and in experiment [6] was “inactive” throughout. In experiment [4], the Potency is 10.9 µM (active).

For `COc1ccc(CC2NCCc3cc(OC)c(OC)cc32)cc1OC` (centres undefined), the Potency entry in experiment [1], in experiment [2], in experiment [3], in experiment [6] and in experiment [5] was “inactive” throughout.

Turning to `O=c1cc(N2CCOCC2)oc2c(-c3cccc4c3sc3ccccc34)cccc12`, the Potency entry in experiment [1], in experiment [4] and in experiment [3] was “inactive” each time.

Take `CO[C@H]1CCC(O[C@H]2C[C@H]([C@]3(C)CC[C@]4(C[C@H](O)[C@@H](C)[C@@H]([C@@H](C)C=C(C)C(=O)[C@H](C)C[C@H](C)C(=O)O)O4)O3)O[C@]3(O[C@@H]([C@H]4O[C@@](O)(CO)[C@H](C)C[C@H]4C)C[C@H]3C)[C@H]2C)O[C@H]1C` (some centres undefined): the Potency entry in experiment [1], in experiment [4] and in experiment [3] was “inactive” each time. Moreover, the Potency in experiment [6] is 18.6 µM (active); in experiment [5] it was 4690 nM (active).

For the molecule `CC(=O)Nc1ccc(OC[C@](C)(O)C(=O)Nc2ccc([N+](=O)[O-])c(C(F)(F)F)c2)cc1`, the Potency result in experiment [1], in experiment [6] and in experiment [5] was “inactive” in each case. In addition, the Potency in experiment [4] is 10.9 µM (active).

For the molecule `CNc1nccc(-c2cccnc2Oc2cc(C(=O)Nc3cccc(C(F)(F)F)c3)ccc2C)n1`, the Potency entry in experiment [1], in experiment [4] and in experiment [3] was “inactive” throughout.

Turning to `C#CC1(O)CCC2C3CCC4=CC(=O)CCC4(C)C3CCC21C` (centres undefined), the Potency entry in experiment [1], in experiment [2], in experiment [6] and in experiment [5] was “inactive” each time.

For `Cc1ccnc(NS(=O)(=O)c2ccc(NC(=O)Nc3ccc(S(=O)(=O)Nc4nccc(C)n4)cc3)cc2)n1`, the Potency entry in experiment [1] is “inactive”. For the same molecule, the Potency in experiment [4] was 0.685 µM (active).

Turning to `CC(C)(C)c1cc(NC(=O)Nc2ccc(-c3cn4c(n3)sc3cc(OCCN5CCOCC5)ccc34)cc2)no1`, the Potency result in experiment [1], in experiment [4] and in experiment [3] was “inactive” throughout.
